Residue numbers refer to the chain shown, from its start. The full ranking holds about 5,800 sequences; the median of “enrichment r” is about 0.68, and the highest 2% start at about 11. For the sample, the highest values were picked, then their nearest neighbours and some sequences at random.
T1: UNK ZnF1-6 (called full-length) (human, UniProt Q9C0B0 30-357)
T1 sequence: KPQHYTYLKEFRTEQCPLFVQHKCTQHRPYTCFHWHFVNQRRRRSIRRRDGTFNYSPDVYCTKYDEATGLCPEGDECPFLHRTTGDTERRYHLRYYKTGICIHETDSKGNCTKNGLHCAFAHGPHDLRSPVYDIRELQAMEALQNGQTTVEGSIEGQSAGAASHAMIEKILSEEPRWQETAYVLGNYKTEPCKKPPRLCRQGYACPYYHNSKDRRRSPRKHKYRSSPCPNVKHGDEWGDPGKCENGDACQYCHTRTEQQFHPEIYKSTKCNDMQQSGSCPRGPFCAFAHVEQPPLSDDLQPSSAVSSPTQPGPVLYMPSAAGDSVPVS

B1: chr1:17067933:17068034:-|3pUTR|ENSG00000117115|msi1|FALSE|unique (ssRNA)
RNA: GGGAGUUCUACAGUCCGACGAUCACAUAAGGACCCUGGCCUACCCUCCAGCCCAACAGCCAGUUCUGGGUCAGCUGCCAACUUAGGGGUGGUUUGAUUAUCCCAUUGAAAUUCACCAGUGCCUUUGCCAAAGACCCUCUCAUUCAACAGAGGAUUGAGCAUCA
B2: chr12:104760787:104760888:+|3pUTR|ENSG00000171310|unk|FALSE|unique (ssRNA)
RNA: GGGAGUUCUACAGUCCGACGAUCUUCUUUUCUAAUGGCAUUGAAACUUUAAAAAAAAUGGAUUCAACUGUUUUUGCAGAAUGUAGAAAGUAUUCUGUGUCCUUGGUUAAAGAAAUCCACUUGUGAAGUGUGCCUGGAAAAUGACAACAGAGGAUUGAGCAUCA
B3: chr7:111727939:111728040:-|3pUTR|ENSG00000128512|unk|total|mutant (ssRNA)
RNA: GGGAGUUCUACAGUCCGACGAUCAAGUGGUAAACCGUGAUAAAGACUCCUUUUGUACCUUUUUAUGUUCACUUUUUUUUAUACCGUUUAAUCUUAAAACCAAUACGAUAUUGUCAAACGAUACAAUGUGUGACAAUGUUGUAUCAACAGAGGAUUGAGCAUCA
B4: chr10:117282838:117282939:-|3pUTR|ENSG00000165650|unk|FALSE|bound_elsewhere (ssRNA)
RNA: GGGAGUUCUACAGUCCGACGAUCCCCCUUGUGUUAUUUUUCUUCCUCUUGGUUUUUGAAUUAGUGUUAAAUAGAAUACUGUCUAGAUUCUUAAAAUAUUUUCAUUUCCAUCAUGGUUAUAACAAAUUUGCUGCAUGCCCAAACCAACAGAGGAUUGAGCAUCA
B5: chr7:111727939:111728040:-|3pUTR|ENSG00000128512|unk|FALSE|unique (ssRNA)
RNA: B3 RNA with C34U, C35A, C83U, C84A
B6: chr6:11183298:11183399:-|3pUTR|ENSG00000111859|msi1|total|mutant (ssRNA)
RNA: GGGAGUUCUACAGUCCGACGAUCACAUUUCACAUUUUUAAAACCAAAUGUUCAAUCUGUAUUACUCUUUGCCGUCUUGUAUGCCGAGGCUAUUUUUAAAUCAUUAAAUUUUCCGAUCUCUGUUUUCACCGCCACUGGGUUUUCCAACAGAGGAUUGAGCAUCA
B7: ENSG00000033178:stop:overlap|stop_codon|ENSG00000033178|stop_codon|NA|stop_codon (ssRNA)
RNA: GGGAGUUCUACAGUCCGACGAUCCUAUUGAAAUUUAUGGCUGUCCGAAUAUUUGUUUGUUAAUACAUAAGUGUUCUGUAUAUUAGUAUUCUCUUAUCCUUCACAUCCAGCUUUGCUACUCUGUGGCAUUAGACAACUUUUUUCCAACAGAGGAUUGAGCAUCA
B8: chr2:227556236:227556337:+|3pUTR|ENSG00000173744|msi1|FALSE|bound_elsewhere (ssRNA)
RNA: GGGAGUUCUACAGUCCGACGAUCUGUUGAAUGCCUUUUUGCAAUGAUGACUGAGUUGUUAUCAUAGUAUUUUAAAACCUGUAUAGUGUUUUAGACUUGUUAAAACAUUGCUGUCUAGUGUACAUCUAGCUAAAAGUGUGGUUUCAACAGAGGAUUGAGCAUCA
B9: chr17:80395157:80395266:+|3pUTR|ENSG00000173821|unk|FALSE|bound_elsewhere (ssRNA)
RNA: GGGAGUUCUACAGUCCGACGAUCCUUCAAAGCCUUAACUGUCAAAUCUUGCAUUAUCUUGUUUGUACAGAAAUAUACUGGCCUAGCAGAGGCAAAAAAAAAAAAAAUGAAUUUUAUUUUACUUGUCACACCUGUCUUAAUAAACAACAGAGGAUUGAGCAUCA
B10: chr5:159157431:159157536:-|3pUTR|ENSG00000145860|unk|total|mutant (ssRNA)
RNA: GGGAGUUCUACAGUCCGACGAUCCAAAAAGUGUUUUUCAGACCUCGGUAUUCCUAAUGUGGGAUGUGACUUUAUUUUAUUUUCCGCCGCAAAUUUGGAUGCCGACUGACAGACACCGCUGAAUGUCUUAAUAAAUUUAAAUUUCAACAGAGGAUUGAGCAUCA
B11: chr19:811491:811550:+|3pUTR|ENSG00000011304|msi1_unk|FALSE|overlapping (ssRNA)
RNA: GGGAGUUCUACAGUCCGACGAUCUAGCAAUAUUUCCAGUUGACCAAAUAUUCUAAUCUUUUUUCAUUUAUAUGCAAAAGAAAUAGUUUUAAGUAACUUUUUAUAGCAAGAUGAUACAAUGGUAUGAGUGUAAUCUAAACUUCCCAACAGAGGAUUGAGCAUCA
B12: chr7:123541454:123541562:-|3pUTR|ENSG00000128609|unk|FALSE|unique (ssRNA)
RNA: GGGAGUUCUACAGUCCGACGAUCUCCAUAGUGUCAUUUUAUUUUAGUCAUUAUUGAAUUAUACCAUUUACUCUGUUUUCUUAUAGUCUUAAUUUUAUUAUAUUUUGUUGUUACUGUAUUAUAUUUGAAAACCUUCAAAUUAGACAACAGAGGAUUGAGCAUCA
B13: chr5:159157431:159157536:-|3pUTR|ENSG00000145860|unk|FALSE|bound_elsewhere (ssRNA)
RNA: B10 RNA with C83U, C84A, C86U, C87A, C101U, C102A, C115U, C116A
B14: chr7:123541454:123541562:-|3pUTR|ENSG00000128609|unk|total|mutant (ssRNA)
RNA: B12 RNA with U28C, A29C, U44C, A45C, U83C, A84C, U140C, A141C

Target: T1, UNK ZnF1-6 (called full-length)
Assay: nsRBNS (natural sequence RNA bind-n-seq); RBNS binding buffer (assumed for nsRBNS): 25 mM Tris pH 7.5, 150 mM KCl, 3 mM MgCl2, 0.01% Triton X-100, 500 ug/ml BSA, 20 U/ml SUPERase-In, 4 C; UNK is unkempt and MSI1 is Musashi-1; names of the RNAs are library labels; protein concentration not given here; high values mean tight binding

Compared with B1, B2 is lower in binding signal: 0.896 enrichment R for the first, 0.431 enrichment R for the second.

Going from B3 to B4, the binding signal rises from 2.33 enrichment R to 3.48 enrichment R.

First: B5
Second: B6
The binding signal of the first is higher: 21.5 enrichment R for the first, 1.08 enrichment R for the second.

First: B7
Second: B8
The binding signal of the first is higher: 0.919 enrichment R for the first, 0.596 enrichment R for the second.

Compared with B9, B10 is higher in binding signal: 0.564 enrichment R for the first, 0.813 enrichment R for the second.

Compared with B11, B12 is higher in binding signal: 0.832 enrichment R for the first, 150 enrichment R for the second.

First: B13
Second: B14
The binding signal of the first is lower: 11.8 enrichment R for the first, 17 enrichment R for the second.

— paper PMC12136788
